# Screening data: PubChem BioAssay, several laboratories
# AI-2 QS modul = modulators of Vibrio harveyi AI-2 quorum sensing system; 0.4% of 300,000 active; Vibrio harveyi JMH597 AI-2 luminescence/OD600 ratio, 9 h; hits give low values; strain lacks LuxN and CqsS sensors; 0 = neutral-control median; activity change, % at 7.5 µM; in the data active means activity change below about -75%, passing the limit was not always enough;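 further: luminescence divided by OD600 gain over 9 h not by final OD600 alone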
# sPLA2-III inh = Blocks human group III sPLA2 activity | Q9NZ20 | QFRET BODIPY PC-A2 liposome hydrolysis, fluorescence | inhibition, % at 12.2 µM | 0.56% of 370,000 active;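 active means inhibition above mean plus 3 SD of compounds lying within the high and low control bounds, cut at about 19% in these data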;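 further: 0% = median of test compound wells and 100% = no enzyme DMSO wells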
# ARNT TACC3 PPI = disruptors of human ARNT/TACC3 interaction. Q9Y6A5. AlphaScreen His-ARNT PAS-B/GST-TACC3 binding, luminescence; TACC3 fragment carries E629A point mutation. inhibition, % at 9.99 µM. 0.66% of 390,000 active;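 active means mean inhibition of replicates at least 50% and at least half of replicates each reaching 50%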;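 further: 0% = complete ARNT plus TACC3 wells and 100% = ARNT alone without TACC3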
# Rin1-Abl PPI inh = inhibitors of human Rin1-Abl protein interaction; P00519+Q13671; TR-FRET Rin1/Abl binding, biochemical; inhibition, % at 7.35 µM; 0.4% of 360,000 active; AID 588664; in the data active means inhibition above about 5%, passing the limit was not always enough
# Numbers without * were called inactive; ? = inconclusive; . = not tested or not shown. This is a sample that favours compounds with a hit; in the whole collection about 1.5% have one here.
SMILES,AI-2 QS modul,sPLA2-III inh,ARNT TACC3 PPI,Rin1-Abl PPI inh
C[C@H](CO)N1C[C@H](C)[C@@H](CN(C)C(=O)Nc2ccc(F)cc2)Oc2cc(/C=C/c3ccccc3)ccc2S1(=O)=O,.,.,-5,.
O=C(NC12CC3CC(CC(C3)C1)C2)c1ccc([N+](=O)[O-])o1,-210*,-1,1,0
Cc1cccc(C)c1Nc1n[nH]c(=S)s1,.,14,.,0
CCC(=O)N(C)C[C@H]1Oc2cc(-c3cccc(F)c3)ccc2S(=O)(=O)N([C@@H](C)CO)C[C@H]1C,.,.,-7,.
CC=Cc1ccc2n(c1=O)C[C@H]1[C@H](CO)[C@@H](C(=O)N(C)C)[C@@H]2N1Cc1cc(F)ccc1F (mixture of isomers),.,.,4,.
COCCN(CCOC)S(=O)(=O)c1ccc(C(=O)Nc2nnc(C3CC3)o2)cc1,.,5,47*,-5
O=C(N/N=C/c1ccc(Br)s1)c1c[nH]c2ccccc12,-77*,-4,.,2
COc1ccc(/C=N/NS(=O)(=O)c2ccc(C)cc2)cc1,-83*,10,27,4
Cn1c2nc(=O)n(-c3ccccc3)c(=O)c-2nc2c1CCCC2,.,.,.,9.1*
Cc1nonc1C(=O)N/N=C/c1ccncc1,15,4,-3,3
C[C@H](NC(=O)C[C@H]1C[C@H]2c3cc(NS(C)(=O)=O)ccc3O[C@H]2[C@@H](CO)O1)c1ccccc1,.,.,-11,.
Nc1ncnc(Sc2ccc(Cl)cc2)c1[N+](=O)[O-],-15,2,49*,-2
COc1cc(CNCc2ccccn2)ccc1OCC(=O)NC(C)(C)C,13,-1,82*,2
COc1ccc(Cl)cc1N1C(=O)c2cccnc2C1=O,8,5,-1,0
Cn1c(N=Nc2ccccc2)nc2ccccc21,14,0,6,-10
O=C(N/N=C/c1cc(Br)cs1)c1c[nH]c2ccccc12,-20,1,10,-3
Cc1ccoc1C(=O)NCCNC(=O)c1occc1C,33,7,-5,-4
C(=N\NC(=Nc1ccccc1)c1ccccn1)/c1ccccn1,32,12,87*,-4
O=C(NCCCn1ccnc1)/C(=C/c1ccco1)NC(=O)c1ccccc1,0,5,7,1
O=C(NC(=S)NNC(=O)c1ccco1)c1ccccc1,?,13,21,1
Cc1ccc(C(=O)Nc2ccsc2C(=O)O)cc1,18,-2,4,0
CCNC(=S)NNC(=O)c1ccc(OC)cc1,3,5,-22,-3
C(=N\Nc1nc2ccccc2[nH]1)/C1CCCCC1,7,-5,46*,0
c1ccc(-c2n[nH]c(-c3ccccn3)n2)cc1,30,-9,57*,-1
CO[C@@H]1CN(C)C(=O)c2ccc(NC(=O)c3cccc(F)c3)cc2OC[C@@H](C)N(C(C)=O)C[C@@H]1C,.,.,-8,.
SMILES,AI-2 QS modul,sPLA2-III inh,ARNT TACC3 PPI,Rin1-Abl PPI inh
O=C(NCC[C@H]1CC[C@H](NC(=O)C2CCC2)[C@H](CO)O1)Nc1ccc(Cl)cc1,.,.,-12,.
O=C(N/N=C/c1cc(Br)cc(Br)c1O)c1ccncc1,-84*,-28,.,.
Cc1ccc(S(=O)(=O)Nc2ccc3c(c2)C(=O)N([C@H](C)CO)C[C@@H](C)[C@H](CN(C)C(=O)Nc2cccc4ccccc24)O3)cc1,.,.,2,.
COc1ccc(/C=N/NC(=O)c2cc[n+]([O-])cc2)cc1O,-3,2,72*,-3
Cc1cc(NC(=O)CSc2nnc(C3COc4ccccc4O3)n2N)no1 (stereo not drawn),-77*,4,2,0
Cc1ccc(CCC(=O)Nc2ccc(C)c(C)c2)o1,-79*,-37,-6,3
O=C(Nc1nccs1)c1nc[nH]c1C(=O)NCc1ccccc1,.,14,29,4
CCC(=O)N(C)C[C@@H]1Oc2cc(C#CCOC)ccc2S(=O)(=O)N([C@@H](C)CO)C[C@H]1C,.,.,-1,.
CN1C(=O)CS(=O)(=O)C1c1ccccc1 (stereo not drawn),.,.,-7,.
CCCNC(=O)C[C@@H]1C[C@H]2c3cc(NC(=O)Nc4ccccc4)ccc3O[C@H]2[C@H](CO)O1,.,.,-2,.
Cc1cc(/C=N/NC(=O)c2ccccn2)c(C)n1-c1cccc([N+](=O)[O-])c1,-5,2,68*,0
COCC#Cc1ccc2c(c1)O[C@@H](CN(C)CC1CC1)[C@@H](C)CN([C@@H](C)CO)S2(=O)=O,.,.,0,.
O=C(/C=C/c1cccc(Cl)c1)OCc1cn2cc(Cl)ccc2n1,9,-1,-1,-1
CCCNC(=O)N[C@@H]1CC[C@H](CC(=O)NC2CCCCC2)O[C@H]1CO,.,.,-2,.
O=C(CNC(=O)C1COc2ccccc2O1)N/N=C/c1ccc(O)cc1O (stereo not drawn),41,-19,94*,-1
CC(Sc1nncs1)C(=O)Nc1ccc(S(=O)(=O)Nc2ncccn2)cc1 (stereo not drawn),.,14,48*,5
CCN(CC)c1ccc(/C=N/NC(=O)OC)c(O)c1,26,-2,3,-2
Nc1ccc(N=Nc2ccccc2)c(N)n1,14,23*,22,-6
COc1ccc(CC(=O)Nc2ncc([N+](=O)[O-])s2)cc1OC,-4,-2,18*,2
CCS(=O)(=O)Nc1ccc2c(c1)C(=O)N(C)C[C@H](OC)[C@H](C)CN(Cc1ccccn1)[C@H](C)CO2,.,.,2,.
O=C(CCc1ccccc1)Nc1ccc(S(=O)(=O)N2CCCC2)cc1,-89*,-10,-12,4
COc1cccc(C(=O)Nc2nnc(C3CCCO3)s2)c1 (stereo not drawn),-78*,-1,6,3
O=C(Oc1ccc2c(=O)c(Oc3ccc4ccccc4c3)coc2c1)c1ccco1,-82*,-6,-17,0
Cc1ccccc1Nc1cc2ccccc2c(=O)[nH]1,32,.,24,16*
O=C(Nc1ncn[nH]1)C(F)(F)C(F)F,31,10,27,-1
C[c-]1[c-](C)[c-](C)[c-](C)[c-]1C.[Fe].c1cc2nccc(N3CCCC3)[c-]2c1 (stereo not drawn),32,-3,62*,3
COc1ccc2c(c1)OC[C@H]1[C@H]2N2C(=O)c3ccc(F)cc3NC(=O)[C@@]2(C)[C@H]1c1ccccc1,.,38*,0,-2
COc1ccc(C(=O)N2C[C@H]3[C@@H](c4ccccc42)[C@@H](CO)N3C(=O)c2cccc(F)c2)cc1,.,.,-5,.
